# Assay results from PubChem BioAssay (EPA / NIEHS).
# Inconclusive results are not listed. Active and inactive are the calls of the source. How the source made its calls: active means hit-call score of the fitted dose curve at least 0.9, where 1 is the maximum; inconclusive means response in the unintended direction; inactive means score below 0.9.
# Read-out: Broad substrate specificity ATP-binding cassette transporter ABCG2 (Homo sapiens) (UniProt Q9UNQ0)
# Experiment: CLD_ABCG2_24hr: CellzDirect (CLD) Gene Expression Assay for ABC Transporter (ABCG2) at 24 hours (AID 2283685)
# Method: CLD_24hr is a cell-based, multiplexed-readout assay that uses hepatocyte, a human liver primary cell, with measurements taken at 24 hours after chemical dosing in a 96-well plate.CLD_ABCG2_24hr is one of 16 assay component(s) measured or calculated from the CLD_24hr assay. It is designed to make measurements of mRNA induction, a form of inducible reporter, as detected with chemiluminescence signals by Quantitative Nuclease Protection Assay (qNPA) technology.Data from the assay component CLD_ABCG2_24hr was analyzed at the endpoint, CLD_ABCG2_24hr, in the positive analysis fitting direction relative to DMSO as the negative control and baseline of activity. Using a type of inducible reporter, gain-of-signal activity can be used to understand changes in the reporter gene as they relate to the gene ABCG2. Furthermore, this assay endpoint can be referred to as a primary readout. To generalize the intended target to other relatable targets, this assay endpoint is annotated to the transporter intended target family, where subfamily is ABC transporter.
# Human hepatocyte cultures were treated daily for two consecutive days with fresh dosing solutions containing appropriate concentrations of the 320 ToxCast chemicals (chemical identities were blinded to CellzDirect and other ToxCast collaborators), vehicle control (0.2% DMSO), and positive control inducers as summarized in Table 1. Due to the large number of treatment groups and chemicals examined, the ToxCast chemicals were divided into two groups (spanning two independent cultures of hepatocytes from separate donor preparations (Hu778: ToxCast plates 1 and 2; Hu776: ToxCast plates 3 and 4). Each preparation of human hepatocyte cultures was treated with respective vehicle control, medium only control, set of six positive controls/reference chemicals for the five hepatic receptor pathways, and a subset of eight of the ToxCast chemicals (indoxacarb, pyrithiobac-sodium, norflurazon, cyhalofop-butyl, methomyl, thiram, acetochlor, and propiconazole). These replicate data, coupled with internal replicates designed within the blinded ToxCast chemical library, provided additional data to evaluate interindividual differences between hepatocyte preparations and their potential impact on chemical profiles.Cell morphology and integrity were evaluated using phase-contrast microscopy as an indicator of hepatocyte cell health (Tyson & Green, 1987). Cultures for each treatment group (i.e., media, vehicle [0.2% DMSO], positive control inducers [multiple concentrations], and the ToxCast chemicals [multiple concentrations]) were observed and cell morphology was assessed relative to vehicle control cultures at each harvest time point (0, 6, 24, or 48 h). […] Images were evaluated at the conclusion of the study to assess changes in cell integrity and account for the effects of chemical exposure on uncharacteristic changes in concentration-dependent gene expression profiles. The results from these determinations of apparent cytotoxicity were annotated (yes/no) alongside the corresponding qNPA data for reference.At the conclusion of each treatment period, hepatocyte cultures (96-well) were washed with 1 volume of HBSS, lysed by addition of 25 ul ArrayPlate lysis buffer (HTG, Tucson, AZ), and 70 ul/well of Denaturation Oil, denatured by incubation at 95C for 10 min, and frozen at approximately -70C until analysis by nuclease protection assay (qNPA) (Roberts et al., 2007). For qNPA analysis, cell lysates were thawed at 50C for approximately 30 min, qNPA probes were added, and samples were incubated at 95C for 10 min to begin the detection process by denaturing the target RNA, dissociating the duplexes and secondary structure hybridization. At the conclusion of the hybridization period, S1 nuclease reagent was added to each sample to digest all nonprotected nucleotides at 50C for 60-90 min. […]
# Chain of Broad substrate specificity ATP-binding cassette transporter ABCG2 (Homo sapiens) (Q9UNQ0 whole entry, looked up): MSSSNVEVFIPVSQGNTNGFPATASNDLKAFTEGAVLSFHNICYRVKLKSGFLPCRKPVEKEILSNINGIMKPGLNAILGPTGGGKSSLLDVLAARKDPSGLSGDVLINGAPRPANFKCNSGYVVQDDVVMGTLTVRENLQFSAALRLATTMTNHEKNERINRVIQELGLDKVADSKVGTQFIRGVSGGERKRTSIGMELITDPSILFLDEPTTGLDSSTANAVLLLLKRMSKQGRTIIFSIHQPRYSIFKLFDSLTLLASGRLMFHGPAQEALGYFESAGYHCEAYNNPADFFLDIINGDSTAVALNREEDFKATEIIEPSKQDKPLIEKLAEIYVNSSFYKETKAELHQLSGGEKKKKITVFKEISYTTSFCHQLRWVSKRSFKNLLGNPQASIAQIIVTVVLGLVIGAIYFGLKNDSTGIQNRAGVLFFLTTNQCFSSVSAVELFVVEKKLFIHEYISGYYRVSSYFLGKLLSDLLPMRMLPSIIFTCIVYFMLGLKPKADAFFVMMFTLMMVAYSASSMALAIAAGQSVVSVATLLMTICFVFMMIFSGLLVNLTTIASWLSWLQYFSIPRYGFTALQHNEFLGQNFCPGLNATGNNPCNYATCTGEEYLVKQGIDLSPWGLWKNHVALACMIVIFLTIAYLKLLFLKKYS
row,SMILES,outcome
1,CCOC(=O)C(C)Oc1ccc(Oc2nc3ccc(Cl)cc3o2)cc1 (stereo not given),inactive
2,CCOC(=O)COc1cc(-n2ncc(C(F)(F)F)c(C)c2=O)c(F)cc1Cl,inactive
3,COC(=O)CSc1cc(N=c2sc(=O)n3n2CCCC3)c(F)cc1Cl,inactive
4,CC(C)(c1ccc(O)cc1)c1ccc(O)cc1,inactive
5,COCCO,inactive
6,CCCN(CCC)C(=O)SCC,inactive
7,C#CCOC(=O)[C@@H](C)Oc1ccc(Oc2ncc(Cl)cc2F)cc1,inactive
8,OB(O)O,inactive
9,CCC(C)OC(=O)N1CCCCC1CCO (stereo not given),inactive
10,CCCN(CCC)c1c([N+](=O)[O-])cc(C(F)(F)F)c(N)c1[N+](=O)[O-],inactive
11,CCCCOC(=O)[C@@H](C)Oc1ccc(Oc2ccc(C(F)(F)F)cn2)cc1,inactive
12,O=C(O)C1(C(=O)Nc2ccc(Cl)cc2Cl)CC1,inactive
13,CCC(O)=C1C(=O)CC(C(=O)O)CC1=O (stereo not given),inactive
14,COc1c(Cl)ccc(Cl)c1C(=O)O,inactive
15,CC(C)(C)[C@@H](O)[C@@H](Cc1ccc(Cl)cc1)n1cncn1,inactive
16,CCCCOC(=O)C(C)Oc1ccc(Oc2ccc(C(F)(F)F)cn2)cc1 (stereo not given),inactive
17,CCSC(=O)N(CC(C)C)CC(C)C,inactive
18,CCCOC(=O)NCCCN(C)C,inactive
19,Cc1nn(C)c(Oc2ccccc2)c1C=NOCc1ccc(C(=O)OC(C)(C)C)cc1,inactive
20,CCOC(=O)[C@H](C)Oc1ccc(Oc2nc3ccc(Cl)cc3o2)cc1,inactive
21,CCCOC(=O)c1ccc(C(=O)OCCC)nc1,inactive
22,S=C([S-])NCCNC(=S)[S-].[Mn+2],inactive
23,CCOC(=O)NCCOc1ccc(Oc2ccccc2)cc1,inactive
24,CCCCCCC(C)OC(=O)COc1nc(F)c(Cl)c(N)c1Cl (stereo not given),inactive
25,S=C(S)NCCNC(=S)S.[Mn+2].[S-]C([S-])=NCCN=C([S-])[S-].[Zn+2],inactive
26,C=CCOC(Cn1ccnc1)c1ccc(Cl)cc1Cl (stereo not given),inactive
27,N#CSCSc1nc2ccccc2s1,inactive
28,CSC(=O)c1cccc2nnsc12,inactive
29,O=C(Nc1ccc([N+](=O)[O-])cc1Cl)c1cc(Cl)ccc1O,inactive
30,COC(=O)c1ccc(I)cc1S(=O)(=O)NC(=O)Nc1nc(C)nc(OC)n1,inactive
